# Laboratory results: PubChem BioAssay (NCI)
# Where “and” joins values, the source holds several entries; their conditions need not be identical. Equal values may be shown once. This is part of a sample that, as a whole, favours compounds with a hit. Of some 79,000 tested, about 15% had one in any assay. A structure can be active in one record and inactive in another. Calls of active or inactive are those of the source. Cut-off read from the data, not from the text of the source: active = growth inhibition above about 70%; inactive = the rest.
# Assay: NCI Yeast Anticancer Drug Screen. Data for the bub3 strain (AID 167)
# Settings: S. cerevisiae bub3 mutant strain, at 50.0 µM, stronger effect = higher value
# Procedure, shortened: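 Readout: yeast growth inhibition, expressed relative to vehicle-only wells. The test organism is a mutant strain from a panel with lesions in DNA repair or checkpoint genes.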
row,Structure (SMILES),growth inhibition
1,O=C(O)C1(Cc2ccccc2)Cc2cc3c(cc2C1)CCC3,89.7% (active)
2,CC1=C(C(=O)Nc2c(C)cccc2C)C(c2ccc3c(c2)OCO3)C(C(=O)Nc2c(C)cccc2C)=C(C)N1,87.5% (active)
3,COc1cc2c(c3c1/c(=N/N(C)C)c1ccccc1n3C)C=CC(C)(C)O2,-15.7% (inactive)
4,CC(=O)Nc1nc(N)c2ncn(C3OC(C(O)CO)C(O)C3O)c2n1 (configuration not stated),-10.2% (inactive) and 10.1% (inactive)
5,CC(C)(Cc1nocc1C(C)(C)CC#N)c1cc(CC(C)(C)C2(C)OCCO2)no1,-47.8% (inactive)
6,CCOC(=O)c1c[nH]c2c(ccc3cccnc32)c1=O,18.4% (inactive) and 6.8% (inactive)
7,Cc1ncc(C[n+]2cccc(CCO)c2C)c(N)n1,8.65% (inactive) and 29.9% (inactive)
8,Clc1ccc2c(c1)[nH]c1c2nc2ccccn21,15.2% (inactive) and 79.2% (active)
9,O=C(O)c1ccccc1C(=O)O,-7.45% (inactive) and -11.4% (inactive)
10,COC1/C=C/OC2(C)Oc3c(C)c(O)c4c(c3C2=O)C(=O)C=C(NC(=O)/C(C)=C\C=C\C(C)C2OC(C)(C)OC(C2C)C(C)C(OC(C)=O)C1C)C4=O (configuration not stated),45.8% (inactive)
11,CCN(CC)CCCn1c2cc(=O)c(=O)cc-2[nH]c2cc(C)ccc21,-8.05% (inactive)
12,O=[N+]([O-])c1ccc(N/N=C/CC(O)(C(F)(F)F)C(F)(F)F)c([N+](=O)[O-])c1,86.4% (active)
13,OCc1ccccc1C(c1ccccc1)c1ccccc1,91% (active)
14,COc1ccc2[nH]c3c(C)c4ccncc4c(C)c3c2c1,92.7% (active) and 99.3% (active)
15,CC(C)CCC[C@@H](C)[C@H]1CC[C@H]2[C@@H]3CC=C4N5CCCN=C5CC[C@]4(C)[C@H]3CC[C@]12C,98.2% (active)
16,CC(C)CCCC(C)C1CCC2C3CC=C4CC([n+]5cccc6ccccc65)CCC4(C)C3CCC12C (configuration not stated),92.2% (active)
17,O=C1/C(=C/c2ccc(Cl)cc2)CNC/C1=C\c1ccc(Cl)cc1,79.9% (active) and 85.3% (active)
18,CCn1c2ccccc2c2ccc(N=Cc3ccc(N(C)C)cc3)cc21,70.7% (active)
19,O=C1NC(=O)c2cc([N+](=O)[O-])ccc21,-0.35% (inactive) and 34.4% (inactive)
20,O=c1[nH]c(SCc2c(Cl)c(Cl)c(Cl)c(Cl)c2Cl)nc(=S)[nH]1,65.8% (inactive)
21,Cn1c2nc3ccccc3c-2cc2ccccc21,70.8% (active) and 68.2% (inactive)
22,O=Cc1cc(Br)ccc1O,91.7% (active) and 97.5% (active)
